Experimental findings from the supplement of paper PMC9135407 are described below.

For the assay, the system named is primary human hepatic stellate cells (donor 1). Kind of assay: scaled lipid accumulation score (0 = DMSO-like, 1 = nortriptyline-like); higher = stronger HSC inactivation (lipid re-accumulation), active = hit call of the paper. The note with it: 48 h.
Where [1] appears, read: library stock concentration: 10 mM.
Where [2] appears, read: library stock concentration: 1 mM.
The mark [3] stands for this setting: library stock concentration: 4.9 mM.
Setting [4] is: library stock concentration: 3.33 mM.
Where [5] appears, read: library stock concentration: 400 uM.
[6] abbreviates: library stock concentration: 2 mM.
Setting [7] is: library stock concentration: 80 uM.

Where “and” joins values, the source holds several entries; their conditions need not be identical. Equal values may be shown once. Where a name gives a salt, the structure may show the parent alone. Screen size: about 5,800 compounds; about 620 (11%) showed activity. What follows is part of a selection rich in actives, with near analogues and random picks from the rest. A number with no mark means an inactive call.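 The calls were made as follows: active = score above a cut-off or among the top three wells of a plate; in these data no inactive exceeds 0.85.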

On to `CCCCCC=CCC=CC=CC=CC(SCC(NC(C)=O)C(=O)O)C(O)CCCC(=O)O` (configuration not stated) [N-Acetyl-leukotriene E4], for which the “scaled lipid accumulation score” value (library stock concentration: 100 uM) was 0.032.

Turning to `O=C(O)CCc1nc2ccccc2[nH]1`, the “scaled lipid accumulation score” value under setting [1] is 0.2.

For the molecule `O=c1c2sc(-c3ccc(F)cc3)cc2ncn1Cc1nc2ccccc2[nH]1`, the “scaled lipid accumulation score” value under setting [1] was 0.756 (active).

With `c1ccc(N2CCN(Cc3nc4ccccc4[nH]3)CC2)nc1` [ABT 724 trihydrochloride], the “scaled lipid accumulation score” value under setting [1] was ≤ -0.001.

For `CCCCCCCCCCCCCCCCOP(=O)([O-])OCC[N+](C)(C)C` [Miltefosine], the “scaled lipid accumulation score” value under setting [2] was ≤ 0, the “scaled lipid accumulation score” value under setting [3] was ≤ -0.006 and the “scaled lipid accumulation score” value under setting [1] was 0.007.

Take `O=C(NCc1cccc(O)c1)Nc1nc(-c2ccncc2)cs1` [listing 1 of 2 here]: the “scaled lipid accumulation score” value under setting [1] is 1.02 (active).

Take `O=C(NCc1cccc(O)c1)Nc1nc(-c2ccncc2)cs1` [listing 2 of 2 here]: the “scaled lipid accumulation score” value under setting [4] was 0.56.

As for `O=C(NCc1ccccc1)c1csc(Nc2ccncn2)n1` [Thiazovivin], the “scaled lipid accumulation score” value reads like this: under setting [4], ≤ 0; under setting [1], 0.14.

On to `Cc1nnc(C(C)C)n1C1C[C@H]2CC[C@@H](C1)N2CC[C@H](NC(=O)C1CCC(F)(F)CC1)c1ccccc1` (stereo in doubt) [Maraviroc], for which the “scaled lipid accumulation score” value under setting [4] was ≤ 0 and the “scaled lipid accumulation score” value under setting [1] is ≤ 0.

On to `COc1ccc(/C=C/c2cc(Cl)cc(Cl)c2)cc1`, for which, under setting [2], the “scaled lipid accumulation score” value is ≤ 0.

For `CCCCCCCCCCCCCCCNC(=O)C1CCCCC1` [N-Cyclohexanecarbonylpentadecylamine], under setting [2], the “scaled lipid accumulation score” value is ≤ 0.

With `CCN(CC)CCCN(c1ccccc1)C1Cc2ccccc2C1` [Aprindine hydrochloride], under setting [1], the “scaled lipid accumulation score” value is 0.262.

Regarding `O=C(O)CCC/C=C\C[C@@H]1[C@@H](/C=C/[C@H](O)C2Cc3ccccc3C2)[C@@H](F)C[C@@H]1O`, the “scaled lipid accumulation score” value under setting [1] is ≤ -0.07.

In the case of `CC1(C)CC(=O)c2c(C(F)(F)F)nn(-c3ccc(C(N)=O)c(N[C@H]4CC[C@H](OC(=O)CN)CC4)c3)c2C1` [listing 1 of 2 here], the “scaled lipid accumulation score” value under setting [1] was 1.05 (active).

For `CC1(C)CC(=O)c2c(C(F)(F)F)nn(-c3ccc(C(N)=O)c(N[C@H]4CC[C@H](OC(=O)CN)CC4)c3)c2C1` [listing 2 of 2 here], the “scaled lipid accumulation score” value under setting [4] is 0.77.

As for `CC1(C)CC(=O)c2c(C(F)(F)F)nn(-c3ccc(C(N)=O)c(N[C@H]4CC[C@H](O)CC4)c3)c2C1`, the “scaled lipid accumulation score” value was 0.635 under setting [4] and 0.742 under setting [1].

As for `c1ccc(COCCCc2c[nH]cn2)cc1` [Proxyfan Oxalate], the “scaled lipid accumulation score” value under setting [1] was ≤ 0.

Take `CC(C)(S)C(N)C(=O)O` (racemic): the “scaled lipid accumulation score” value under setting [1] was ≤ 0.

On to `Cc1cc(Nc2cc(N3CCN(C)CC3)nc(Sc3ccc(NC(=O)C4CC4)cc3)n2)n[nH]1` [Tozasertib (VX-680, MK-0457) (10 mM)], for which the “scaled lipid accumulation score” value under setting [1] is 0.456.

Consider `Cc1cc(Nc2cc(N3CCN(C)CC3)nc(C=Cc3ccccc3)n2)n[nH]1`, for which the “scaled lipid accumulation score” value under setting [4] is 1.06 (active).

For the molecule `Cc1cc(Nc2cc(N3CCN(C)CC3)nc(Sc3ccc(NC(=O)C4CC4)cc3)n2)n[nH]1` [VX-680 (Tozasertib, MK-0457)], the “scaled lipid accumulation score” value is 0.193 under setting [4] and 0.038 under setting [1].

On to `Cc1cc(Nc2cc(N3CCN(C)CC3)nc(Sc3ccc(NC(=O)C4CC4)cc3)n2)n[nH]1` [Tozasertib (VX-680, MK-0457) (0.4 mM)], for which the “scaled lipid accumulation score” value under setting [5] was ≤ -0.005.

Turning to `Cc1cc(Nc2cc(N3CCN(C)CC3)nc(Sc3ccc(NC(=O)C4CC4)cc3)n2)n[nH]1` [Tozasertib (VX-680, MK-0457) (2 mM)], the “scaled lipid accumulation score” value under setting [6] was ≤ -0.005.

For `Cc1cc(Nc2cc(N3CCN(C)CC3)nc(Sc3ccc(NC(=O)C4CC4)cc3)n2)n[nH]1`, the “scaled lipid accumulation score” value reads like this: under setting [7], 0.003; under setting [5], 0.063; under setting [6], 0.248; under setting [1], 0.47.

For the molecule `Cc1cc(Nc2cc(N3CCN(C)CC3)nc(/C=C/c3ccccc3)n2)n[nH]1`, the “scaled lipid accumulation score” value under setting [1] was 0.603.

As for `Cn1cc(-c2cnn3c(N)c(Br)c([C@@H]4CCCNC4)nc23)cn1`, the “scaled lipid accumulation score” value under setting [4] is ≤ 0 and the “scaled lipid accumulation score” value under setting [1] was 0.521.

For `CCCCCCCCCCCCCCCC(=O)N[C@H](CN1CCOCC1)[C@H](O)c1ccccc1` (racemic), the “scaled lipid accumulation score” value under setting [2] was ≤ -0.021.

Regarding `CCCCC[C@H](O)/C=C/[C@H]1[C@H](O)CC(=O)[C@@H]1CCCCCCCO` [Prostaglandin E1 Alcohol], the “scaled lipid accumulation score” value under setting [2] is 0.129.

`O=C1C(c2ccccc2)N(c2ccc(Br)cc2)C(=O)N1c1ccc(Br)cc1` (configuration not stated): the “scaled lipid accumulation score” value under setting [2] was ≤ 0.

`CC[C@H](C)C(=O)O[C@H]1C[C@H](O)C=C2C=C[C@H](C)[C@H](CC[C@@H]3C[C@@H](O)CC(=O)O3)[C@H]21` [Pravastatin lactone]: the “scaled lipid accumulation score” value under setting [3] is ≤ 0.

`CCNC(=O)N1CCN(CCCC(c2ccc(F)cc2)c2ccc(F)cc2)CC1` [Amperozide hydrochloride]: under setting [1], the “scaled lipid accumulation score” value is 0.661.

Consider `O=C1NCN(c2ccccc2)C12CCN(CCCC(c1ccc(F)cc1)c1ccc(F)cc1)CC2` [Fluspirilene], for which, under setting [1], the “scaled lipid accumulation score” value was 1.02 (active).

`O=C1NCN(c2ccccc2)C12CCN(CCCC(c1ccc(F)cc1)c1ccc(F)cc1)CC2` [Fluspirilen]: the “scaled lipid accumulation score” value was ≤ 0.

For `O=C(Nc1ccc(C(F)(F)F)cn1)N1CCN(c2ncccc2C(F)(F)F)CC1`, the “scaled lipid accumulation score” value under setting [1] is 0.012.

For the molecule `CCCC[C@@H](C)/C=C(C)/C=C(\C)C(=O)NC1=C[C@@](O)(/C=C/C=C/C=C/C(=O)NC2=C(O)CCC2=O)[C@@H]2O[C@@H]2C1=O` [Manumycin A], the “scaled lipid accumulation score” value (library stock concentration: 9.1 mM) was 0.793.

Regarding `C=CC(=O)Nc1cc2c(Nc3ccc(F)c(Cl)c3)ncnc2cc1OCCCN1CCOCC1` [listing 1 of 2 here], the “scaled lipid accumulation score” value under setting [1] was 0.983 (active).

On to `C=CC(=O)Nc1cc2c(Nc3ccc(F)c(Cl)c3)ncnc2cc1C#CC(C)(C)N1CCN(C)CC1`, for which the “scaled lipid accumulation score” value under setting [5] is 0.879 (active).

As for `C=CC(=O)Nc1cc2c(Nc3ccc(F)c(Cl)c3)ncnc2cc1OCCCN1CCOCC1` [listing 2 of 2 here], the “scaled lipid accumulation score” value runs as follows: under setting [7], 0.045; under setting [5], ≤ -0.009 and ≤ -0.005; under setting [6], 0.07 and ≤ -0.005; under setting [1], 0.314.

Turning to `COc1cc2ncnc(Nc3ccc(F)c(Cl)c3)c2cc1OCCCN1CCOCC1` [Gefitinib (ZD1839, Iressa) (2 mM)], under setting [6], the “scaled lipid accumulation score” value is 0.864 (active).

With `COc1cc2ncnc(Nc3ccc(F)c(Cl)c3)c2cc1OCCCN1CCOCC1` [Gefitinib (ZD1839, Iressa) (10 mM)], under setting [1], the “scaled lipid accumulation score” value is 0.94 (active).

With `COc1cc2ncnc(Nc3ccc(F)c(Cl)c3)c2cc1OCCCN1CCOCC1` [Gefitinib (ZD1839)] [listing 1 of 2 here], under setting [4], the “scaled lipid accumulation score” value is 0.43.

`COc1cc2ncnc(Nc3ccc(F)c(Cl)c3)c2cc1OCCCN1CCOCC1` [Gefitinib (ZD1839)] [listing 2 of 2 here]: the “scaled lipid accumulation score” value under setting [1] was 1.05 (active).

For `C=CC(=O)Nc1ccc2ncnc(Nc3cccc(Br)c3)c2c1`, the “scaled lipid accumulation score” value was 0.014 under setting [4] and 0.802 under setting [1].

For the molecule `COc1cc2ncnc(Nc3ccc(F)c(Cl)c3)c2cc1OCCCN1CCOCC1` [Gefitinib (ZD1839, Iressa) (0.4 mM)], under setting [5], the “scaled lipid accumulation score” value was 0.081.

Regarding `COc1cc2ncnc(Nc3ccc(F)c(Cl)c3)c2cc1OCCCN1CCOCC1` [Gefitinib], the “scaled lipid accumulation score” value (library stock concentration: 4.5 mM) was 0.19.

In the case of `COc1cc2ncnc(Nc3ccc(F)c(Cl)c3)c2cc1OCCCN1CCOCC1`, the “scaled lipid accumulation score” value is, setting by setting: under setting [7], ≤ -0.003; under setting [5], ≤ -0.009; under setting [6], 0.19; under setting [1], 0.65.

With `CC(=O)OCC(=O)[C@@]1(O)[C@H](OC(C)=O)C[C@H]2[C@@H]3CCC4=CC(=O)C=C[C@]4(C)[C@@]3(F)[C@@H](O)C[C@@]21C` [Triamcinolone diacetate], under setting [1], the “scaled lipid accumulation score” value was ≤ 0.

With `COc1ncc(-c2ccc3nccc(-c4ccnnc4)c3c2)cc1NS(=O)(=O)c1ccc(F)cc1F`, the “scaled lipid accumulation score” value was ≤ -0.009 under setting [7]; ≤ -0.009 under setting [5]; ≤ -0.009 under setting [6]; 0.066 under setting [4]; 0.479 and 0.24 under setting [1].

For the molecule `O=C(Nc1ccccc1)C12CC1C(=NO)c1ccccc1O2` (configuration not stated), under setting [1], the “scaled lipid accumulation score” value was ≤ -0.006.

Consider `Clc1cccc(Nc2nnc(-c3ccccc3)c3ccccc23)c1`, for which the “scaled lipid accumulation score” value by setting is: under setting [1], 0.162; (library stock concentration: 15.1 mM) 0.258.

In the case of `CCCCCCCCCC(=O)N[C@H](CN1CCOCC1)[C@H](O)c1ccccc1` (racemic) [DL-threo-PDMP (hydrochloride)], the “scaled lipid accumulation score” value under setting [2] was 0.001.

For `CCCn1c(=O)c(C)cn2nc(N)nc12`, the “scaled lipid accumulation score” value under setting [1] is ≤ 0 and 0.03.

Regarding `C=C1CC[C@@H]2[C@](C)(CO)[C@H](O)CC[C@@]2(C)[C@@H]1C/C=C1/C(=O)OC[C@H]1O` [Andrographolide], the “scaled lipid accumulation score” value is 0.094 under setting [4] and 0.785 under setting [1].

For `C[C@@H]1C[C@H]2[C@@H]3C[C@H](F)C4=CC(=O)C(Cl)=C[C@]4(C)[C@@]3(F)[C@@H](O)C[C@]2(C)[C@@]1(O)C(=O)CO`, the “scaled lipid accumulation score” value under setting [1] is ≤ 0.

As to `CC1(C)S[C@@H]2[C@H](NC(=O)[C@H](N)c3ccc(O)cc3)C(=O)N2[C@H]1C(=O)O` [Amoxicillin Sodium], the “scaled lipid accumulation score” value runs as follows: under setting [4], ≤ 0; under setting [1], ≤ 0.

In the case of `CC1(C)S[C@@H]2[C@H](NC(=O)[C@H](N)c3ccc(O)cc3)C(=O)N2[C@H]1C(=O)O`, under setting [1], the “scaled lipid accumulation score” value is 0.145.

For the molecule `CC1(C)S[C@@H]2[C@H](NC(=O)[C@H](N)c3ccc(O)cc3)C(=O)N2[C@H]1C(=O)O` [Amoxicillin], the “scaled lipid accumulation score” value is 0.056. Further, the “scaled lipid accumulation score” value under setting [4] is ≤ 0. For the same molecule, under setting [1], the “scaled lipid accumulation score” value is 0.044 and ≤ 0.

For the molecule `O=C(CCC/C=C\C[C@@H]1C(/C=C/[C@@H](O)COc2cccc(C(F)(F)F)c2)[C@H](O)C[C@@H]1O)NC(CO)CO` (some centres not stated) [Fluprostenol serinol amide], the “scaled lipid accumulation score” value under setting [2] was ≤ 0.

Turning to `c1ccc(C2CN3CCSC3=N2)cc1` (single isomer, unassigned; (-)) [(-)-Tetramisole hydrochloride], the “scaled lipid accumulation score” value under setting [1] was ≤ -0.055.

For the molecule `CCCCC(C)(O)C/C=C/[C@H]1[C@H](O)CC(=O)[C@@H]1CCCCCCC(=O)OC` (some centres not stated) [Misoprostol], the “scaled lipid accumulation score” value under setting [2] was ≤ 0 and the “scaled lipid accumulation score” value (library stock concentration: 5.2 mM) was ≤ 0.
